Screening results: PubChem BioAssay, National Center for Advancing Translational Sciences (NCATS)
An excerpt weighted towards active compounds, which were near 12% of everything screened.
BAZ2B block = qHTS Assay for Inhibitors of BAZ2B; Bromodomain adjacent to zinc finger domain protein 2B (Homo sapiens), Q9UIF8; AlphaScreen BAZ2B-H3K14Ac peptide displacement; 4.4% of 360,000 active; Potency, µM (highest dose often 114 µM), without a hit: at the highest dose activity change, negative = inhibition, usual class: inhibitors; AID 504333, 2011; note: potency is the fitted concentration of half-maximal effect; % is set by controls: 0 for no effect and ±100 for the full control effect; nearly all actives have a fitted effect of over 60% in size
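Multi-concentration screen (max 110 uM) measuring displacement of acetylated histone H3 peptide from BAZ2B by AlphaScreen, using 50 nM protein, 50 nM peptide and 10 ug/mL streptavidin donor plus Ni-chelate acceptor beads.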
PI5P4Ka inh = qHTS for Inhibitors of phosphatidylinositol 5-phosphate 4-kinase (PI5P4K) | Phosphatidylinositol 5-phosphate 4-kinase type-2 alpha (Homo sapiens), P48426 | PI5P4Kalpha enzyme, ADP-Glo luminescence, 60 min; hits give low values | max response, % | 1.2% of 330,000 active | AID 652105, 2013; active = max response of -50% or lower; inconclusive = between -30% and -50%; inactive = -30% or higher; note: value at the top dose of about 77 µM; % is set by controls: 0 for no effect and ±100 for the full control effect
Target sequence (P48426 whole entry, looked up): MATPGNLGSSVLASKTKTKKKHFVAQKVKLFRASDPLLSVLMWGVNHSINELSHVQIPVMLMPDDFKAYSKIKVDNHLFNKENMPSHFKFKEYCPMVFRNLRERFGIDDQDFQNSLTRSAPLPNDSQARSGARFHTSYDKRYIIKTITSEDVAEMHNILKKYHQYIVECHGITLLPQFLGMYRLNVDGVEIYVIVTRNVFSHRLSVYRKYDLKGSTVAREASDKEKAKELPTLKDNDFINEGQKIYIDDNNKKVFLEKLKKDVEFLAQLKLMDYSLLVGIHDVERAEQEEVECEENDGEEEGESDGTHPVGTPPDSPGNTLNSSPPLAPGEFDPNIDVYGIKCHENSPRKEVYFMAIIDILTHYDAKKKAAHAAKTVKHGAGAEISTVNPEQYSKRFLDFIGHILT
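Enzyme plus substrate dispensed, test compounds pinned in, then ATP (5 microM final) added. After 60 min at RT, ADP-Glo reagent 1 for 45 min and reagent 2 for 30 min preceded luminescence imaging.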
JMJD2A Tudor inh = qHTS Assay for Inhibitors of JMJD2A-Tudor Domain | Lysine-specific demethylase 4A (Homo sapiens), O75164 | AlphaScreen JMJD2A-Tudor / H3K4me3 peptide binding | Potency, µM (titrated, usually from 114 µM), for the others: at the highest dose activity change, negative = inhibition, hits mostly inhibitors | 4.4% of 390,000 active | AID 504339, 2011; note: potency is the fitted concentration of half-maximal effect; % is set by controls: 0 for no effect and ±100 for the full control effect; nearly all actives have a fitted effect of over 50% in size
G9a inh = qHTS Assay for Inhibitors of Histone Lysine Methyltransferase G9a. Potency, µM (doses to about 102 µM), without a hit: top-dose activity, negative = inhibition, usual class: inhibitors. G9a H3K9 monomethylation, AlphaScreen, 2 h. 8.8% of 350,000 active. Histone-lysine N-methyltransferase EHMT2 (Homo sapiens), Q96KQ7; note: potency is the fitted concentration of half-maximal effect; % is set by controls: 0 for no effect and ±100 for the full control effect; nearly all actives have a fitted effect of over 75% in size
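Step 1: enzyme (final 20 nM) with compound, 15 min RT. Step 2: substrate peptide 500 nM and SAM 20 uM, 2 h RT. Step 3: anti-H3K9me1 antibody and AlphaScreen beads, 10 min, then plate read.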
PLK1 PBD block = qHTS for Inhibitors of PLK1-PDB (polo-like kinase 1 - polo-box domain): Primary Screen | Plk1 PBD binding of FITC phosphopeptide, fluorescence polarization | Potency, µM, for inactives: max response, negative = inhibition, most hits filed as inhibitors | 2.8% of 360,000 active | AID 720504, 2013; note: potency is the fitted concentration of half-maximal effect; series mostly up to about 57 µM; % is set by controls: 0 for no effect and ±100 for the full control effect; nearly all actives have a fitted effect of over 65% in size
HP1b binding inh = HTS for Inhibitors of HP1-beta Chromodomain Interactions with Methylated Histone Tails; AlphaScreen HP1-beta / biotin-H3K9me3 peptide binding; Potency, µM (series often up to 114 µM), for inactives: top-dose activity change, negative = inhibition, hits mostly inhibitors; 0.56% of 390,000 active; note: potency is the fitted concentration of half-maximal effect; nearly all actives have a fitted effect of over 70% in size
Target sequence (P83916 whole entry, looked up): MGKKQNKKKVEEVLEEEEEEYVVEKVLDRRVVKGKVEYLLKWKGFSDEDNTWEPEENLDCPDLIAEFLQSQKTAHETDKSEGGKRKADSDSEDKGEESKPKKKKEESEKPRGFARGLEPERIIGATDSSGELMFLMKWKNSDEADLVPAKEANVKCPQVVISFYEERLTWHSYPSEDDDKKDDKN
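AlphaScreen: HP1-beta (50 nM) preformed 30 min with biotin-H3(1-18)K9me3 peptide (50 nM) in PBS pH 7.4, 0.01% Tween-20. Compound added for 30 min at RT, then streptavidin donor/nickel chelate acceptor beads (10 ug/mL) for 30 min.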
The depositor's hits bear a star; ? = inconclusive; / = no result given; ! = repeats disagree; [ ] = dose if it differs, or a comment. Unless noted, calls come from the whole dose curve; as a rule, active = well fitted curve in the direction sought with a large enough effect; inconclusive = small, poorly fitted or top-dose-only effect, or another doubt; inactive = no such curve, though single readings can be large; an effect the other way counts as inactive or inconclusive.

SMILES	BAZ2B block	PI5P4Ka inh	JMJD2A Tudor inh	G9a inh	PLK1 PBD block	HP1b binding inh
COc1cccc(C2c3cc4c(cc3OC(C)(N3CCCC3)C2C)OCO4)c1O (stereo unspecified)	/	7.2	?	/	4.5%	-28.4%
C/C(=C\C(=O)OCCCCCCCCC(=O)O)C[C@@H]1OC[C@H](C[C@@H]2O[C@H]2[C@@H](C)[C@H](C)O)[C@@H](O)[C@H]1O	/	7.5	-11.0%	-9.2%[12.7 µM]	-3.2%	20.1%
CCc1ccc(Nc2cc(C)nc3ncnn23)cc1	1.3%	3.9	-10.3%	/	-7.8%	24.6%
COc1ccc(C)cc1Nc1nc2c(S(=O)(=O)c3cc(C)ccc3C)nnn2c2ccsc12	-16.6%	/	-17.2%	-1.2%[59 µM]	/	0.8%
CCN1C(=O)/C(=C/c2ccc(OCc3ccc(C(=O)O)cc3)c(Cl)c2)NC1=S	?	?	?	70.8µM*	?	-4.7%
COc1ccccc1C(=O)NC(=O)COc1ccc([N+](=O)[O-])cc1	2.3%	-7.4	-7.4%	27.1%[2.33 µM]	1.9%	3.6%
Cc1cc2c(s1)c1cnn(Cc3c(F)ccc(C)c3F)c(=O)c1n2C	/	/	-32.9%	/	/	/
CCn1c(C)nc2cc(C(=O)NNC(=S)Nc3ccc(Cl)cc3)ccc21	1.7%	-8.9	-20.7%	?	-23.8%	21.1%
CC(=O)Nc1cccc2c1C(=O)N(c1cccc(C)c1)C2=O	1.7%	6.7	-18.9%	26.5%[59 µM]	-5.7%	32.4%
CCCn1nnnc1NCc1c(Cl)cccc1Cl	-2.0%	-2.2	-2.7%	-6.4%	4.8%	33.9%
CCOC(=O)c1cc(-c2ccc(OC(F)F)cc2)nc2nc(SC)[nH]c(=O)c12	-1.8%	7.0	-16.8%	44.7µM*	-7.3%	33.0%
N/C(=N\OS(=O)(=O)c1ccc(Cl)cc1)c1ccccn1	25.1µM*	0.0	25.1µM*	2µM*	-11.0%	55.7%
Cc1ccc(CNC(=O)c2cc(-c3ccc(Cl)cc3)on2)cc1	0.8%	/	-16.6%	8.9%[59 µM]	/	21.8%
COc1ccc(C2C(C#N)=C(N)OC3=C2C(=O)CCC3)cc1Cn1nc(C)c([N+](=O)[O-])c1C (stereo unspecified)	-21.0%	-14.2	-25.0%	-46.5%[59 µM]	-6.0%	2.1%
COc1ccc(NC(=S)NCCCc2ccccc2)cc1	-30.0%	-3.3	?	12.6%[59 µM]	?	25.5%
Cc1ccc(NC(=O)CCNC(=O)c2ccc(Br)cc2)cc1S(=O)(=O)N1CCCCCC1	0.8%	1.7	-17.9%	50.1µM*	-5.4%	6.0%
FC(F)(F)c1cccc(N2CCN(Cc3ccoc3)CC2)c1	50.1µM*	/	3.55µM*	?	-5.0%	?
COc1ccc(CCNC(=O)C(=O)NCC(c2cccs2)S(=O)(=O)c2cccs2)cc1 (stereo unspecified)	3.5%	/	-0.3%	4.2%[59 µM]	/	42.7%
COc1ccc(CNC(=O)CCn2cccn2)cc1	4.9%	/	-2.9%	-4.8%[59 µM]	/	35.2%
Cc1ccc(C2=NCCn3c2c2ccc([N+](=O)[O-])cc2[n+]3[O-])cc1	?	-23.9	?	14.2%[2.33 µM]	-13.1%	5.0%
COc1ccc(-n2c(Cc3cccn3C)nnc2SCC(N)=O)cc1	-13.2%	5.5	-21.1%	50.1µM*	-11.9%	43.9%
O=C1CC(c2c(F)cccc2Cl)C2=C(COC2=O)N1 (stereo unspecified)	-3.2%	-5.3	-13.4%	31.0%[59 µM]	1.3%	27.4%
CCN(CC)c1ccc(NC(=S)NC(=O)c2ccco2)cc1	17.8µM*	6.0	28.2µM*	28.2µM*	21.2µM*	44.7µM*
Cc1ccc(OCc2n[nH]c(=S)n2C2CCCCC2)cc1	-34.4%	/	56.2µM*	1.12µM*	?	-11.2%
O=C(Nc1cccc(F)c1)c1ccc(-c2ccccc2C(F)(F)F)o1	2.1%	/	/	44.7µM*	/	/
SMILES	BAZ2B block	PI5P4Ka inh	JMJD2A Tudor inh	G9a inh	PLK1 PBD block	HP1b binding inh
O=C(/C=C/c1ccncc1)c1ccc(NC(=O)c2ccccc2F)cc1	50.1µM*	-20.9	56.2µM*	14.1µM*	-7.4%	-1.5%[57 µM]
Cc1oc2c(C)c3oc(=O)c(CCC(=O)O)c(C)c3cc2c1-c1ccccc1	?	0.3	-27.8%	?	26.7µM*	3.3%
CC1(C)Cc2c(c(N3CCOCC3)nc3sc4c(NCc5ccco5)nnnc4c23)CS1	-32.4%	-0.8	-8.0%	17.8µM*	-5.0%	9.9%
COc1ccc(N2CCN(C(c3ccc(C)cc3)c3nnnn3C(C)(C)C)CC2)cc1 (stereo unspecified)	/	/	50.1µM*	/	/	-19.0%
CCCCCCCNC(=O)C1(CC2CC(c3ccc(Cl)cc3)=NO2)CCN(C(=O)c2cc(OCC)c(OCC)c(OCC)c2)CC1 (stereo unspecified)	-31.1%	8.5	-22.8%	-0.4%	-4.0%	17.2%
Cc1nc2ccccc2c(=O)n1NC(=O)c1ccco1	-0.8%	0.8	-5.5%	-9.2%[59 µM]	-8.3%	57.5%
O=C(CCCN1C(=O)c2cccnc2C1=O)Nc1ccc(F)cc1Cl	-14.3%	-2.3	-11.9%	18.5%	-0.3%	21.2%
Cc1ccccc1-c1ccc(C(=O)Nc2cccc(F)c2)o1	?	-9.0	-1.4%	10µM*	-6.5%	-1.1%
CCOC(=O)C1=C(C)N=c2sc(=Cc3cc(Cl)c(OCC(=O)O)c(Cl)c3)c(=O)n2C1c1cccc(OC)c1 (stereo unspecified)	/	-74.0*	/	/	26.7µM*	/
CCn1nnc2cc(C(=O)Nc3cccc(C)c3C)ccc21	-1.3%	/	-13.0%	-0.8%[59 µM]	/	12.4%
CC(C)(C)NC(=O)C(c1c[nH]c2ccccc12)N(C(=O)Cn1nnc(-c2ccc(F)cc2)n1)c1cccc(O)c1 (stereo unspecified)	?	-20.9	28.2µM*	-21.0%[59 µM]	26.7µM*	?
NC(=O)[C@@H]1CCCCNc2c(F)cc([N+](=O)[O-])cc2C(=O)N[C@@H](CCCN=C(N)N)C(=O)NCC(=O)N1	-11.1%	13.4	-25.4%	-15.6%	-1.7%	32.7%
Nc1ccn(CC(=O)N[C@H](CO)Cc2c[nH]c3ccccc23)c(=O)n1	-3.9%	-8.8	-4.3%	-13.6%[2.33 µM]	-2.2%	48.6%
O=C1CCCC/C1=C/Nc1ccc(C(=O)O)cc1	4.1%	/	-8.5%	?	-14.3%	18.6%
Nc1ccc(-c2nc3ccccc3o2)cc1	1.0%	-1.5	39.8µM*	-43.8%[2.33 µM]	7.3%	18.9%
Cc1c(NC(=O)c2ccc(NC(=O)C3CC3)cc2)cccc1C(=O)O	1.2%	0.0	-11.7%	7.1%	-10.5%	15.8%
Cc1ccc(C(=O)NCCn2cc(SCC(=O)Nc3nnc(C)s3)c3ccccc32)cc1	-5.7%	-3.3	-22.2%	50.1µM*	-2.0%	36.4%
CCn1c(CSc2nc3ccccc3s2)n[nH]c1=S	-24.2%	/	11.2µM*	2.82µM*	-14.4%	-6.5%
COc1ccc2c(CNC3CCCC3)c(C(=O)O)n(Cc3ccccc3C)c2c1	-15.4%	/	-15.8%	-7.5%[59 µM]	/	17.6%
